The target in experiment [1] is Lysosomal acid glucosylceramidase (Homo sapiens) (UniProt P04062). Kind of experiment: Glucocerebrosidase-p2 (AID 348; in the data active = potency below about 10 µM; also: potency is read from the fitted curve at half-maximal effect). The following applies: purified GBA, blue fluorogenic substrate, 40 min. The essentials:
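Compounds titrated from 0.6 nM upwards against 0.2 nM enzyme in pH 5.9 citric acid/KH2PO4, taurocholate, tween-20; blue fluorogenic substrate 80 uM, 40 min room temperature, stopped and read Ex 365/Em 440 for AC50.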

The nature of experiment [2]: AP1 Signaling Pathway (AID 357).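 Also: ME-180 reporter cells stimulated with EGF at its EC50 level; % is scaled to controls: 0 for no effect and ±100 for the full control effect.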 The settings on record: ME-180 AP-1-bla reporter, EGF-induced, beta-lactamase ratio, 5 h; at 7.69 µM (top of the series) unless noted. The essentials: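 First, ME-180 AP-1-bla cells were cultured overnight at 37 °C in low-serum Opti-MEM. Next, titrated compounds with EC50 EGF were incubated 5 hours. Finally, CCF4 was added for 2.5 hours and the 460/530 nm ratio recorded.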

Experiment [3] concerns the target Cytochrome P450 1A2 (Homo sapiens) (UniProt P05177). Kind of experiment: p450-cyp1a2 (AID 410; calls by dose curve; also: potency is read from the fitted curve at half-maximal effect). The following applies: recombinant CYP1A2, luciferin-ME demethylation, luminescence; series mostly up to 11.4 µM. The essentials: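 Human CYP1A2 (20nM) demethylated Luciferin-ME at its Km (100uM) in 100mM KPO4. After 10 min compound preincubation, NADPH regeneration ran the reaction 60 min at room temperature. Luciferin was read by luminescence, normalized to 57 uM furafylline.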

A short description of experiment [4]: NFAT Signaling Pathway (AID 444).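 Also: carbachol stimulus at about its EC50 of 1 µM final; % is scaled to controls: 0 for no effect and ±100 for the full control effect.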 The settings on record: Jurkat NFAT-bla M1, carbachol, beta-lactamase ratio, 5 h; at 7.69 µM (top of the series) unless noted. The essentials: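 Jurkat cells carrying an NFAT-driven β-lactamase reporter and co-transfected muscarinic M1 receptor were treated with compound plus carbachol (1 uM final, an EC50 level) for 5 h at 37 °C. CCF4 loading followed for 1 h at RT; 460/530 nm ratio gave %activity.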

Experiment [5] in a line: Stat Signaling Pathway (AID 446).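 Also: ME-180 cervical cancer cells given 40 pM IL-6 alongside compound; SIE-controlled beta-lactamase reporter measured as 460/530 nm FRET emission ratio; % is scaled to controls: 0 for no effect and ±100 for the full control effect.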 The following applies: ME-180 SIE beta-lactamase reporter, IL-6 stimulated, 5 h; at 7.69 µM (top of the series) unless noted. The essentials: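 ME-180 cells carrying a SIE-driven beta-lactamase reporter are stimulated with 40 pM IL-6 for 5 h at 37C in the presence of compound. The 460/530 nm FRET substrate ratio is read after 2.5 h at RT. Data are normalised to 300 pM IL-6 and to 125 nM JAK inhibitor controls.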

The target in experiment [6] is Glucocorticoid receptor (Homo sapiens) (UniProt P04150). The experiment can be described thus: GR-GFP Redistribution (AID 450;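 active = compounds whose dose series gives a full or clear partial fitted curve of increased nuclear translocation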; also: potency is read from the fitted curve at half-maximal effect). The following applies: U2OS GR-GFP nuclear translocation, laser cytometry, 2 h.
For experiment [7] the target is unchanged. The experiment can be described thus: GR-EFC Redistribution (AID 451; calls by dose curve; also: potency is read from the fitted curve at half-maximal effect). The settings on record: CHO-K1 GR-EFC translocation, beta-gal luminescence, 2 h. The essentials: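 CHO-K1 cells stably expressing nuclear-localized β-gal enzyme acceptor and GR fused C-terminally to the enzyme donor fragment; ligand-driven nuclear translocation restores β-gal by complementation. Compounds titrated up to 46 uM final, 2 h at 37 °C; luminescence read.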

Experiment [8] addresses Mitogen-activated protein kinase 10 (Mus musculus) (UniProt Q61831). Kind of experiment: JNK3 AlphaScreen Assay (AID 530).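 Also: kinase came from lysate of stimulated human HepG2 cells; signal reports phosphorylation of biotinylated GST-cJun 1-79 at Ser73 with 10 µM ATP; % is scaled to controls: 0 for no effect and ±100 for the full control effect.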 The following applies: JNK3 lysate, c-Jun phosphorylation; series mostly up to 11.4 µM. The essentials:
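JNK3 came from HepG2 lysates pre-activated with IL-1beta and TNF-alpha and phosphorylated biotinylated GST-cJun (1-79) at 10 uM ATP, pH 7.6, room temperature. Compounds were titrated. AlphaScreen signal used anti-phospho-cJun (Ser73) antibody.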
On the technique in general: Bead proximity is the source of the signal in Alpha formats.

In experiment [9] the target is 3',5'-cyclic-AMP phosphodiesterase 4B (Homo sapiens) (UniProt Q07343). Kind of experiment: qHTS Assay for Inhibitors of PDE-IV (AID 607; active = well fitted activation curve with a large enough effect in the main read-out, with a control signal flat, not every such curve was filed as active; also: % of control where 0% means no effect). The following applies: HEK293 ACTOne CNG channel cells, membrane potential fluorescence; series mostly up to 22.9 µM. The essentials: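 HEK293 ACTOne cells with CNG channel (1000/well), endogenous PDE4; membrane potential dye, compounds up to 22.9 uM final. Fluorescence Ex 535/Em 590; RO 20-1724 (100 uM final) as reference.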
(In qHTS, concentration-response curves come from the screen itself.)

Experiment [10] deals with Cytochrome P450 3A4 (Homo sapiens) (UniProt P08684). The experiment can be described thus: qHTS Assay for Inhibitors and Substrates of Cytochrome P450 3A4 (AID 884; active = well fitted curve in the direction sought with a large enough effect; an effect the other way counts as inactive or inconclusive; also: potency is read from the fitted curve at half-maximal effect; nearly all actives have a fitted effect of over 50% in size). The following applies: recombinant CYP3A4, Luciferin-PPXE luminescence; series mostly up to 57.1 µM. The essentials:
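20 nM human CYP3A4 with 25 uM Luciferin-PPXE (at KM) in 200 mM KPO4, preincubated 10 min with compound; NADPH regeneration started a 60 min RT reaction. Luciferin detected by luminescence, normalized to 57 uM ketoconazole as full inhibition.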

The target is the same in experiment [11]. The experiment can be described thus: qHTS Assay for Activators of Cytochrome P450 3A4 (AID 885; active = well fitted curve in the direction sought with a large enough effect; an effect the other way counts as inactive or inconclusive; also: nearly all actives have a fitted effect of over 65% in size). The settings on record: recombinant CYP3A4, Luciferin-PPXE luminescence, 60 min; series mostly up to 11.4 µM. The essentials: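 Human CYP3A4 (20 nM) with Luciferin-PPXE at 25 uM (its KM) in 200 mM KPO4; 10 min compound preincubation, then NADPH regeneration and 60 min reaction at RT. Luciferin read by luminescence; normalized to 57 uM ketoconazole full inhibition.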

For experiment [12], the target named is Cytochrome P450 2C19 (Homo sapiens) (UniProt P33261). The experiment can be described thus: qHTS Assay for Inhibitors and Substrates of Cytochrome P450 2C19 (AID 899; active = well fitted curve in the direction sought with a large enough effect; an effect the other way counts as inactive or inconclusive; also: nearly all actives have a fitted effect of over 60% in size; also: potency is read from the fitted curve at half-maximal effect). The following applies: recombinant CYP2C19, luciferin-H EGE luminescence; series mostly up to 11.4 µM. The essentials:
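NADPH-dependent conversion of Luciferin-H EGE (10uM, at KM) by 5nM enzyme in 50mM KPO4, 60 min at 37C following 10 min compound preincubation. Stopped with luciferin detection buffer; luminescence read after 20 min.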

Unmarked numbers belong to inactive results. Results filed as inconclusive are left out. The source made the active and inactive calls. Unless noted, calls follow the shape of the dose curve; as a rule, active = well fitted curve in either direction with a large enough effect (not every such curve was filed as active); inconclusive = small, poorly fitted or top-dose-only effect, or another doubt; inactive = flat fitted curve, though single readings scatter. A value given as a limit tells only on which side of the number the result lay.

Lysosomal acid glucosylceramidase (Homo sapiens), sequence (P04062 whole entry, looked up): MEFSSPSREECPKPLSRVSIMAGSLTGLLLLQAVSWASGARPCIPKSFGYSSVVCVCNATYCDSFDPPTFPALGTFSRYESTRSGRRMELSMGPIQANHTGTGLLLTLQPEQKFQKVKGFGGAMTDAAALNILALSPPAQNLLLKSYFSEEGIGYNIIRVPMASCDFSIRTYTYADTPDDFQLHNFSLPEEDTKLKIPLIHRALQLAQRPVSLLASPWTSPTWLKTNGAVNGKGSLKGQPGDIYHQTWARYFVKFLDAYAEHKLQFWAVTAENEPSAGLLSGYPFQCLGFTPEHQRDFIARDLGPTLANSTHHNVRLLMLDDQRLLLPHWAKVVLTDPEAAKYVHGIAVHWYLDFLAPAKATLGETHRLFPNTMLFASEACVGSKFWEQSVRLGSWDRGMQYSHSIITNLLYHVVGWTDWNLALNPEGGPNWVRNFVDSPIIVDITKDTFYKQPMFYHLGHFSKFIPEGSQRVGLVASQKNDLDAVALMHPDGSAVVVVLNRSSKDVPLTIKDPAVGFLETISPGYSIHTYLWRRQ
Cytochrome P450 2C19 (Homo sapiens), sequence (P33261 whole entry, looked up): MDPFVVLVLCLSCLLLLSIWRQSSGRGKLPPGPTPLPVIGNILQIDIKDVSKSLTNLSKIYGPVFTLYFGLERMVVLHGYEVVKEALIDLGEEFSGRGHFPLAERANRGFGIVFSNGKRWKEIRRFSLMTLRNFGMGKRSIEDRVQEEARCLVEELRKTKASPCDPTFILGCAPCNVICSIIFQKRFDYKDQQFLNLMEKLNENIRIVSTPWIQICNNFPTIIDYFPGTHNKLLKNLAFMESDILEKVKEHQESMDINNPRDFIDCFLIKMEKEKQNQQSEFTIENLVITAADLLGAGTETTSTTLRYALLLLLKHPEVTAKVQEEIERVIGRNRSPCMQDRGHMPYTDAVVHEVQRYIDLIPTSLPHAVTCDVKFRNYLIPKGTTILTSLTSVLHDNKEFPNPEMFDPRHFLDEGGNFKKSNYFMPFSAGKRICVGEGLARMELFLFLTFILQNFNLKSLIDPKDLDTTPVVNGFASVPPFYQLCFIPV
Glucocorticoid receptor (Homo sapiens), sequence (P04150 whole entry, looked up, the tested form may be a part): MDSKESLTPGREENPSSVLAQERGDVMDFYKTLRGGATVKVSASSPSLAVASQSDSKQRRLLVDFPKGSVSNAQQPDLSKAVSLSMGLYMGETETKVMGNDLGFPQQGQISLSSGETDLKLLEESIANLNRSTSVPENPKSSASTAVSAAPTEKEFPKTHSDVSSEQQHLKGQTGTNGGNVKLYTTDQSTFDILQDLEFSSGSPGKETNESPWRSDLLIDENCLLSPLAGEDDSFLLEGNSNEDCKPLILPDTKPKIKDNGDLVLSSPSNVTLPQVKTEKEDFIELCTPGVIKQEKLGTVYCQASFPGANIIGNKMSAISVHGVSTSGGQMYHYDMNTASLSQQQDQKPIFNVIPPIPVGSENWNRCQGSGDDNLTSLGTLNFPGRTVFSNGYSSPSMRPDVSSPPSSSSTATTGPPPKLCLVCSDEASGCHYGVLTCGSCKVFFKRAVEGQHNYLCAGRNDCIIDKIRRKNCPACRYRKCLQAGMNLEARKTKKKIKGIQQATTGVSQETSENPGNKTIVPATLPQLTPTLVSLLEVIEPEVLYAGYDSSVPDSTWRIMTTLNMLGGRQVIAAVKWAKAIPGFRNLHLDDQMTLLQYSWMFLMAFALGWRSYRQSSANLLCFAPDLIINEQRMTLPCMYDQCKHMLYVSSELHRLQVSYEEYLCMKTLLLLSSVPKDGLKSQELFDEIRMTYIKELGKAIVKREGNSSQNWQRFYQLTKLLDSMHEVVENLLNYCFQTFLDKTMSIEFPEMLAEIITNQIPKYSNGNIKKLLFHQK
Cytochrome P450 1A2 (Homo sapiens), sequence (P05177 whole entry, looked up): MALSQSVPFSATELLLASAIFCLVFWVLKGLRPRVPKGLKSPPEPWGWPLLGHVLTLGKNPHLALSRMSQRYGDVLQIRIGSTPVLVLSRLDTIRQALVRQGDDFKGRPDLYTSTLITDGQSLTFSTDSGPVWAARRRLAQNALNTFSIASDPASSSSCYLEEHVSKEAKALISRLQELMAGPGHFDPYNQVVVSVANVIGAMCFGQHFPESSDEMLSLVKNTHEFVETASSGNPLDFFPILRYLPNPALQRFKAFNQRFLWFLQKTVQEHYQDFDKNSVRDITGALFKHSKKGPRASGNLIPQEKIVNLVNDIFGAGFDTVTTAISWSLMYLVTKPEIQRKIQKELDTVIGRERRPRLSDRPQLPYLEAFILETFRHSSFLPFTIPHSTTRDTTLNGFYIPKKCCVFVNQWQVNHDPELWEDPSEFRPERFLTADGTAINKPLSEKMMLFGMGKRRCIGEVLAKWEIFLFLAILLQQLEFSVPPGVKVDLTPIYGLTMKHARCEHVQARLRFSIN
3',5'-cyclic-AMP phosphodiesterase 4B (Homo sapiens), sequence (Q07343 whole entry, looked up): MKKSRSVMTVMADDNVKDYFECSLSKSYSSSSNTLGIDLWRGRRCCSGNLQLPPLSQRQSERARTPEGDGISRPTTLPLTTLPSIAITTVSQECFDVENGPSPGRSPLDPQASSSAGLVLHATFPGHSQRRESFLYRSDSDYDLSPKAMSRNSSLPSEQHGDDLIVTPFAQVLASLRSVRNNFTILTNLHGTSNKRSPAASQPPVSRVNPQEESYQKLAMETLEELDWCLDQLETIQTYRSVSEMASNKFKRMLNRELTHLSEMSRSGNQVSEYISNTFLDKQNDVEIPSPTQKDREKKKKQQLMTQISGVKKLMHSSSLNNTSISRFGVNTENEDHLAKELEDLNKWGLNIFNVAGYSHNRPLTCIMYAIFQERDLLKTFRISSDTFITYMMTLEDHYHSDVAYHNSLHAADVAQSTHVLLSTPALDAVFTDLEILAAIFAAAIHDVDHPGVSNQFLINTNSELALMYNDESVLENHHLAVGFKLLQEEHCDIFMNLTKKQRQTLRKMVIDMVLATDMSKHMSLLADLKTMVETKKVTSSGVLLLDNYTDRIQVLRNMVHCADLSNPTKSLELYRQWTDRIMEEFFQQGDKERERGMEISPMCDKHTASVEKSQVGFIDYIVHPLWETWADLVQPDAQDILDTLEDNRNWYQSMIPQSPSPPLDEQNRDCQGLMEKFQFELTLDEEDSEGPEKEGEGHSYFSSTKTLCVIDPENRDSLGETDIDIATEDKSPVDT
Cytochrome P450 3A4 (Homo sapiens), sequence (P08684 whole entry, looked up): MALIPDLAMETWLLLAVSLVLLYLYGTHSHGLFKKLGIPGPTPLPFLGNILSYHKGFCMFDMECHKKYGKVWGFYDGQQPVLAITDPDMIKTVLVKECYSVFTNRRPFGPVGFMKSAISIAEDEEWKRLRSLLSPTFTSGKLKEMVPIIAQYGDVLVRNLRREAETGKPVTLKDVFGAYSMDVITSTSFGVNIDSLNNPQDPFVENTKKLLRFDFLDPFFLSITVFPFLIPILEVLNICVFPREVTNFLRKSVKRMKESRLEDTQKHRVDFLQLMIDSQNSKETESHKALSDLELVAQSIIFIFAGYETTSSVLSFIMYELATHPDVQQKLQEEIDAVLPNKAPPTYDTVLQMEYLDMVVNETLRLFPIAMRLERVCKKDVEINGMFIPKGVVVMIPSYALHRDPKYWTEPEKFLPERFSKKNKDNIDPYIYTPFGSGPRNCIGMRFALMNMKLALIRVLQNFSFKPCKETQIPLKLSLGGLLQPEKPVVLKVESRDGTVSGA

Regarding `Cc1cc2c(cc1C)NC1=C(N2)O[C@H](c2c[nH]c3ccc(COc4ccccc4)cc23)C1=O`, the Potency in experiment [1] was above 11.4 µM; in experiment [3], 2.51 µM (active); in experiment [6] it was above 46 µM; in experiment [7], above 9.22 µM; in experiment [10] it was 3.98 µM (active); in [12], 0.501 µM (active). Further, the activity change, negative = inhibition in [2] is -28.4%; in [4], 2.39%. The activity, negative = inhibition in experiment [5] was -5.89%. The Potency entry in [8], in experiment [9] and in experiment [11] was “inactive” each time.
Regarding `CN[C@@H](c1ccncc1)[C@@H](NC)c1ccncc1`, the Potency is above 11.4 µM in experiment [1], above 46 µM in [6], above 9.22 µM in experiment [7] and 5.01 µM (active) in experiment [10]. The values for the activity change, negative = inhibition in experiment [2] and in experiment [4] were 11.4% and -1.07%, respectively. The Potency result in experiment [3], in experiment [8], in experiment [9] and in [11] was “inactive” each time. In experiment [5], the activity, negative = inhibition was -0.841%.
As for `COc1cc(Cl)c(CC(=O)c2c[nH]c3ccccc23)cc1OC`, the Potency was above 11.4 µM in [1]; 1 µM (active) in experiment [3]; above 46 µM in experiment [6]; above 9.22 µM in experiment [7]; 2.51 µM (active) in experiment [10]. For the same compound, the results for the activity change, negative = inhibition in [2] and in experiment [4] were -19.9% and 26.5%, respectively. Moreover, the activity, negative = inhibition in [5] is -15.8%. Further, the Potency result in experiment [8], in experiment [9] and in [11] was “inactive” in each case.
In the case of `Cn1c(=O)c2[nH]c(SCCN3CCOCC3)nc2n(C)c1=S`, the Potency in experiment [1] is above 11.4 µM; in experiment [3], 0.631 µM (active); in experiment [6], above 46 µM; in experiment [7], above 9.22 µM. In addition, the activity change, negative = inhibition in experiment [2] was 0.183%; in experiment [4], 15.6%. Moreover, the activity, negative = inhibition in experiment [5] is 1.45%. Moreover, the Potency result in experiment [8], in experiment [9] and in [11] was “inactive” throughout.
In the case of `CC(C)(C)C(=O)[C@H]([C@@H](c1ccccc1)N1CCOCC1)N1CCOCC1`, the Potency in experiment [1] is above 11.4 µM; in [6], above 46 µM; in experiment [7], above 9.22 µM; in [10] it was 2.51 µM (active). Moreover, the values for the activity change, negative = inhibition in experiment [2] and in [4] were 0.675% and 16.7%, respectively. Besides, the Potency entry in experiment [3], in experiment [8], in experiment [9] and in experiment [11] was “inactive” throughout. Besides, in [5], the activity, negative = inhibition is 2.4%.
`Nc1nc(SC/C=C\c2ccccc2)c2[nH]cnc2n1`: the Potency was above 11.4 µM in experiment [1]; 5.01 µM (active) in [3]; above 46 µM in experiment [6]; above 9.22 µM in experiment [7]; 2.51 µM (active) in [10]; 1.58 µM (active) in experiment [12]. In addition, the activity change, negative = inhibition in [2] was 6.66%; in [4], 24.8%. Also, the activity, negative = inhibition in experiment [5] was 1.2%. Besides, the Potency entry in experiment [8], in [9] and in experiment [11] was “inactive” throughout.
Turning to `c1ccc(C[C@@H](Nc2cccnc2)c2ccccc2)cc1`, the Potency was above 11.4 µM in [1]; 0.2 µM (active) in [3]; above 46 µM in experiment [6]; above 9.22 µM in [7]; 3.16 µM (active) in [10]. Also, the figures for the activity change, negative = inhibition in experiment [2] and in experiment [4] were 5.71% and -11.2%, respectively. In addition, the activity, negative = inhibition in experiment [5] was -4.39%. Besides, the Potency result in experiment [8], in experiment [9] and in [11] was “inactive” each time.
On to `O=C(CSc1nc2ccccc2c2ccccc12)c1ccccc1`, for which the Potency in experiment [1] was above 11.4 µM; in experiment [3] it was 0.251 µM (active); in [6], above 46 µM; in experiment [7], above 9.22 µM. Also, the results for the activity change, negative = inhibition in experiment [2] and in [4] were -2.08% and 10.2%, respectively. Further, the activity, negative = inhibition in experiment [5] was -4.01%. Also, the Potency entry in experiment [8], in experiment [9] and in experiment [11] was “inactive” throughout.
Turning to `CN(C)C[C@H]1CCC[C@@H](CN(C)C)C1=O`, the Potency is above 11.4 µM in experiment [1], above 46 µM in experiment [6] and above 9.22 µM in experiment [7]. The activity change, negative = inhibition was 5.24% in experiment [2] and -4.78% in experiment [4]. Moreover, the Potency entry in experiment [3], in [8], in experiment [9] and in experiment [11] was “inactive” each time. Besides, the activity, negative = inhibition in experiment [5] is 3.25%.
For the compound `Cc1ccc(S(=O)(=O)Nc2cc(=O)[nH]c3c2CCC3)cc1`, the Potency is above 11.4 µM in [1]; 3.98 µM (active) in [3]; above 46 µM in [6]; above 9.22 µM in [7]; 3.16 µM (active) in experiment [10]; 0.631 µM (active) in experiment [12]. In addition, the activity change, negative = inhibition in [2] is 6.25%; in experiment [4], 9.14%. For the same compound, in experiment [5], the activity, negative = inhibition was -3.68%. The Potency result in [8], in experiment [9] and in experiment [11] was “inactive” in each case.
In the case of `C(=N/Nc1nnc2c(n1)[nH]c1ccccc12)/c1cccnc1`, the Potency in experiment [1] was above 11.4 µM; in experiment [3] it was 0.631 µM (active); in experiment [6] it was above 46 µM; in experiment [7] it was above 9.22 µM; in experiment [10], 3.98 µM (active). The values for the activity change, negative = inhibition in [2] and in [4] were -0.49% and 1.85%, respectively. In addition, the activity, negative = inhibition in experiment [5] is -7.13%. The Potency result in experiment [8], in experiment [9] and in experiment [11] was “inactive” throughout.
Regarding `Cn1c(=S)c2[nH]c(SCc3cccnc3)nc2n(C)c1=O`, the Potency in experiment [1] is above 11.4 µM; in experiment [3] it was 3.98 µM (active); in experiment [6], above 46 µM; in [7], above 9.22 µM; in [10] it was 3.16 µM (active). The activity change, negative = inhibition is -21.1% in experiment [2] and 0.274% in [4]. Further, the activity, negative = inhibition in experiment [5] is 1.06%. The Potency entry in [8], in experiment [9] and in experiment [11] was “inactive” throughout.
With `Cn1c(=O)c2[nH]c(CCCCc3nc4c([nH]3)c(=O)n(C)c(=S)n4C)nc2n(C)c1=S`, the Potency in [1] was above 11.4 µM; in experiment [6], above 46 µM; in experiment [7], above 9.22 µM; in experiment [10], 1.26 µM (active). Moreover, the activity change, negative = inhibition in experiment [2] was 1.54%; in experiment [3] it was -13.8% [at 2.29 µM]; in [4], -2.84%. Besides, the activity, negative = inhibition in [5] was -5.06%. Besides, the Potency result in [8], in [9], in experiment [11] and in experiment [12] was “inactive” in each case.

Values taken from PubChem BioAssay (NCATS).
